Most compounds without a hit are left out; they make up all but 2.8% or so of the library.
MITF act: activators of MITF-driven TRPM1 promoter activity in SK-MEL-5 cells. SK-MEL-5 TRPM1-promoter luciferase, 24 h; % of positive control, neutral wells = 0. activation, % at 12.5 µM. 300,000 compounds, 0.75% hits. AID 588334;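 active means mean activation of at least 80% with every replicate also reaching 80%; inconclusive means mean reaches 80% but some replicate falls short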;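 further: 0% = neutral control wells and 100% = parthenolide positive control wells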
esBAF inh: SWI/SNF esBAF complex inhibition | 350,000 compounds, 2% hits | reporter increase, % at 12.5 µM | mouse ES cells, Bmi1-luciferase knock-in reporter, 24 h; 100% = twice the neutral-well signal | AID 602393; in the data active means activation above about 40%; inconclusive means no clear call, values can overlap the other calls;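 further: 0% = median of the plate's neutral control wells and 100% = double that signal; a rise in the Bmi1 reporter signal indicates esBAF inhibition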
Wnt act: activators of Wnt/beta-catenin signaling. 300,000 compounds, 1.2% hits. AID 743398. Wnt/beta-catenin reporter cell assay, activator, plate reader. activation, % at 9.35 µM; in the data active means activation above about 30%, passing the limit was not always enough; inconclusive means no clear call, values can overlap the other calls;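 further: 0% = neutral control wells and 100% = positive control wells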
FXN GAA850 act: increases GAA850 frataxin promoter reporter activity; activation, % at 6 µM; 360,000 compounds, 0.56% hits; AID 540364; HEK293 lucGAA850 FXN promoter luciferase reporter, 24 h; percent of 10 µM SAHA response;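 active means activation above the average of all compounds screened plus 3 SD, cutoff fixed separately per campaign, cut at about 7.5% in these data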;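 further: 0% = DMSO wells and 100% = 10 µM SAHA wells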
An asterisk follows results filed as active; ? = inconclusive; . = no result given.

SMILES | MITF act | esBAF inh | Wnt act | FXN GAA850 act
Nc1c(C(=O)NCc2ccc3c(c2)OCO3)nnn1Cc1cccc(F)c1 | -6.9 | -1.0 | 1.4 | 2.8
Cc1noc(C)c1NC(=O)N(C)C[C@@H]1OCCCC[C@@H](C)Oc2ccc(NC(=O)c3ccccc3)cc2C(=O)N([C@@H](C)CO)C[C@H]1C | . | 6.9 | . | .
N/C(=N\OC(=O)c1ccc(Cl)cc1[N+](=O)[O-])c1cccnc1 | . | . | 37.3* | 4.7
c1csc(-c2cn3ccc4ccccc4c3n2)c1 | 17.3 | 72.2* | 23.2 | 4.8
c1ccc(CSCc2cn3ccccc3n2)cc1 | 72.3 | 70.5* | 19.5 | 4.7
CC(C)CC#Cc1ccc2c(c1)O[C@@H](CN(C)C(=O)C1CCC1)[C@H](C)CN([C@H](C)CO)S2(=O)=O | . | -3.7 | . | .
CCCc1cc2c(=O)c(-c3ccccn3)coc2cc1OC | 116.0* | 99.6* | 53.4* | 5.0
COc1ccc([C@@H]2[C@@H]3C(=O)N(C(C)(C)C)C(=O)[C@@H]3[C@]3(Cc4ccc(Cl)cc4)C(=O)N(c4ccc(C)cc4)C(=O)N23)cc1 | -10.5 | 9.1 | -2.8 | -2.4
CO[C@H]1CN(C)C(=O)c2cc(NC(=O)NC(C)C)ccc2OC[C@@H](C)N(C(=O)CC2CC2)C[C@@H]1C | . | 2.3 | . | .
O=C(NC1CCCCCCC1)c1cccc(Cl)c1 | 64.0 | 59.8* | 19.7 | 5.2
CN1CCN(c2ccc(NC(=O)c3ccc(Br)o3)cc2)CC1 | 34.0 | 5.4 | 16.8 | 5.4
O=C(c1ccccc1)c1cccc(NC(=O)c2ccco2)c1 | 48.8 | 65.7* | . | 3.5
COc1cc(C2C3=C(CC(C)(C)CC3=O)Nc3c2c(=O)[nH]c(=O)n3Cc2ccccc2)ccc1O (configuration not stated) | -9.4 | . | 32.6* | 1.2
Cc1ccc(-n2[nH]c(C)c(/C=C3/C=Nc4ccccc43)c2=O)cc1C | 8.4 | 53.8* | -1.7 | 2.9
O=C(O)c1ccccc1NN=Cc1ccccc1 | 39.9 | . | 61.0* | 0.9
COc1ccc(NC(=O)Nc2cccc(F)c2)c(OC)c1 | 35.2 | 6.6 | 14.9 | 1.2
COc1ccc(S(=O)(=O)N[C@H]2C=C[C@H](CC(=O)N3CCc4ccccc4C3)O[C@H]2CO)cc1 | . | 3.3 | . | .
O=C(O)c1ccc(N/N=C/c2cc3c(cc2[N+](=O)[O-])OCO3)cc1 | -24.4 | 67.0* | -1.6 | 2.4
CC(C)CC#Cc1cnc2c(c1)C(=O)N([C@@H](C)CO)C[C@@H](C)[C@@H](CN(C)C(=O)c1ccc3c(c1)OCO3)O2 | . | -1.1 | . | .
Cc1ccc(-c2ccc(NC(=O)C3C4C=CC(C4)C3C(=O)O)cc2)o1 (configuration not stated) | . | 58.8* | . | 5.6
CCOc1ccc(N(Cc2ccc(OC)c(OC)c2)C(=O)c2ccco2)cc1 | . | . | -1.5 | 1.0
CCc1ccc(Oc2cc(C)nc(N)n2)cc1 | 53.3 | 60.6* | . | 6.1
Cc1ccc(OCC(=O)O/N=C(\N)c2ccccn2)cc1 | 79.6 | 46.4* | -2.5 | 4.1
Oc1ccc2[nH]ccc2c1 | 7.8 | -1.6 | . | -2.8
COc1cc(/C=C2\C(=O)N(CCC#N)N=C2C)ccc1OCC(=O)Nc1ccccc1 | 4.7 | . | 65.3* | 1.8
SMILES | MITF act | esBAF inh | Wnt act | FXN GAA850 act
COc1cccc(-c2ncc3ccccc3c2COC(=O)N2CCOCC2)c1 | 41.1 | 53.2* | 2.9 | 2.8
O=[N+]([O-])c1ccccc1/C=N/N1CCN(c2ccccn2)CC1 | . | 60.0* | 14.7 | 2.9
O=C(/C=C/c1ccc(S(=O)(=O)N2CCOCC2)cc1)NC(=S)NCCCn1ccnc1 | -20.4 | -2.9 | 31.9* | 2.3
CO[C@H](CN(C)Cc1cc(F)ccc1F)[C@@H](C)CN([C@@H](C)CO)S(=O)(=O)c1ccc(F)cc1 | . | 0.7 | . | .
N/C(=N\OC(=O)c1ccc(Cl)c(Cl)c1)c1cccnc1 | 28.1 | 51.8* | . | 4.2
N#CCC(=O)Nc1ccc(C(=O)OCC(=O)c2ccc3c(c2)OCCO3)cc1 | 43.1 | 67.9* | 27.1 | 0.5
O=c1cc(CSc2nnc(NC3CCCCC3)s2)nc2sccn12 | 14.2 | -2.0 | -0.6 | 3.6
Cc1ccc(S(=O)(=O)N[C@H]2C=C[C@@H](CC(=O)NCCN3CCCCC3)O[C@@H]2CO)cc1 | . | 0.6 | . | .
Nc1nc(-c2ccccc2)cc(N2CCCCC2)n1 | -32.2 | -6.5 | . | 1.8
O=C1c2ccccc2NC(c2ccc(F)cc2)N1Cc1ccco1 (configuration not stated) | -7.1 | 0.0 | -1.8 | 2.2
CN1CCN(C(=O)C[C@H]2C[C@H]3c4cc(NC(=O)NC5CCCC5)ccc4O[C@H]3[C@H](CO)O2)CC1 | . | -1.4 | . | .
Cc1cc(=O)[nH]c(N/N=C/c2ccc(C)o2)n1 | -4.1 | . | 0.9 | 1.0
CCOc1ccc(/C=C/C(=O)c2ccccc2)cc1 | ? | ? | ? | 7.2
CCOC(=O)C(C)On1c(-c2ccccc2)nc2ccc([N+](=O)[O-])cc21 (configuration not stated) | 98.8* | . | . | 3.1
O=C(Nc1nnc(-c2ccccc2)s1)c1ccccc1O | 45.4 | 67.4* | 10.4 | 1.0
COc1ccc(C(=O)NCC2OCCc3ccccc32)c(O)c1 (configuration not stated) | 43.4 | 67.1* | . | 1.3
O=C(c1cccs1)N(CCN1CCCCC1)CC1CCCN(C2CCCC2)C1 (configuration not stated) | 39.2 | 24.2 | 5.9 | 2.5
O=C1C(=Cc2ccc(Br)o2)C(=O)c2ccccc21 | 12.7 | 63.7* | . | 5.0
NC(=O)c1ccc(NC(=O)CSc2nnc(-c3ccc4c(c3)OCO4)o2)cc1 | 16.9 | -1.9 | -0.8 | 1.7
CC(NS(C)(=O)=O)C(c1cccs1)N1CCN(C)CC1 (configuration not stated) | -2.8 | 1.0 | -2.0 | 1.2
CCC1=NN(C(=O)c2ccccc2O)C(O)(c2ccccc2)C1 (configuration not stated) | . | 86.7* | 2.2 | -2.3
CCOC(=O)c1ccc2[nH]c3ccccc3c2c1 | 47.6 | 62.0* | 0.0 | 2.6
C[C@@H]1CN([C@H](C)CO)C(=O)c2cc(NS(=O)(=O)c3ccc(Cl)cc3)ccc2O[C@@H](C)CCCCO[C@H]1CN(C)C(=O)C1CCCCC1 | . | -5.8 | . | .
Cc1ccc(Nc2nc(CSc3n[nH]c(N)n3)cs2)cc1 | 93.1* | -50.0 | 42.7* | 4.3
CC(C=NNc1ccc([N+](=O)[O-])cn1)=Cc1ccccc1 | 77.9 | -8.1 | 63.7* | 5.0
SMILES | MITF act | esBAF inh | Wnt act | FXN GAA850 act
C[C@@H]1CCCCO[C@H](CN(C)C(=O)Nc2ccccc2)[C@H](C)CN([C@H](C)CO)C(=O)c2cc(NC(=O)C3CCCCC3)ccc2O1 | . | -7.6 | . | .
CCOC(=O)c1ccc(NC(=O)CCSCCc2ccccn2)cc1 | 85.9* | 4.3 | . | 4.6
Clc1ccc(-c2cc(COc3ccccc3)on2)cc1 | 69.8 | 50.5* | 9.1 | 4.4
O=C(NC(=S)Nc1cccc(O)c1)C1CCCCC1 | 55.0 | 41.9* | -3.6 | 3.6
Cc1sc2ncnc(N=Nc3c(O)[nH]c4ccccc34)c2c1C | 23.9 | 51.6* | 10.1 | 3.6
Cc1ccc(C(=O)N(CCN2CCCCC2)CC2CCCN(C3CCCC3)C2)s1 (configuration not stated) | 95.3* | . | 15.4 | 3.8
COc1ccc([C@@H]2[C@@H]3C(=O)N(C(C)(C)C)C(=O)[C@@H]3[C@]3(C)C(=O)N(c4cccc(C)c4)C(=O)N23)cc1 | 6.5 | 1.0 | -2.9 | 3.8
CCN1C(=O)[C@H]2[C@@H](c3ccc(C)cc3)N3C(=O)N(c4cccc(Cl)c4)C(=O)[C@@]3(Cc3ccccc3)[C@H]2C1=O | 1.4 | -5.0 | -2.2 | -2.4

Source: PubChem
